In all, about 68,000 sequences were measured (“fluorescence intensity (a.u.)”: median about 9,100, highest 2% from about 16,000 on). The sample holds the highest values, similar sequences and a random draw of the others, so the mix is not that of the screen.
molecular target: OsWRKY34 (Oryza sativa, UniProt Q0JBA9 1-250); assay: protein-binding microarray (RPBM); PBS, 2% BSA, 51.3 ng/ul salmon testes DNA, 50 uM zinc acetate, 200 nM TF, 25 C, 1 h; high values mean tight binding; details: protein: recombinant; tags: N-terminal polyhistidine and DsRed monomer fusion (pET32a); label: CyDye5-dUTP incorporated in the synthesized complementary strand; 3' TTTTT single-stranded linker to array surface; dsDNA, one strand shown
How it was run: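 Ni–NTA purification followed expression in E. coli BL21-CodonPlus of transcription factors fused N-terminally to a polyhistidine tag and DsRed. At 200 nM in PBS with 2% BSA, salmon testes DNA and 50 µM zinc acetate, the protein was incubated for 1 h at 25 °C with a custom Agilent array that had been primer-extended with Cy5-dUTP and blocked with 2% BSA. After washing, the array was read on an Axon 4000B scanner. The binding signal is per-feature fluorescence intensity in arbitrary units.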

OsWRKY34, sequence (Q0JBA9 entry or part of it): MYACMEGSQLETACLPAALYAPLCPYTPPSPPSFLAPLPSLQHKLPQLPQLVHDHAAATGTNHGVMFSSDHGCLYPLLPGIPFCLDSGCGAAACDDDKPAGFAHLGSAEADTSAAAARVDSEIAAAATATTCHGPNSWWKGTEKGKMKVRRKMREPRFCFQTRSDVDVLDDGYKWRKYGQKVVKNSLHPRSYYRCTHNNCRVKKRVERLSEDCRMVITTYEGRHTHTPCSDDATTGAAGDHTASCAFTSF

Sequence	binding signal
TTTCAGAGCTATTTGGCCTTTAATACACTTTCCTATTAAGCGGAGTCACCTAGTGCAG	8710 fluorescence intensity (a.u.)
TGACTTTTTCTCACATGTTTGACCATTCGTCTTATTAAAACGGAGTCACCTAGTGCAG	12500 fluorescence intensity (a.u.)
ACCGGCCCAGAACAGTTGGGCAGCCCACGAAGTCACCAACCGGAGTCACCTAGTGCAG	8540 fluorescence intensity (a.u.)
CAAGTCACGTATAAAATATTAATCATGTTTTATCATCTAACGGAGTCACCTAGTGCAG	8050 fluorescence intensity (a.u.)
CAACGAAAATACTAACAACATGCACCTGGCCGCGTTGACCCGGAGTCACCTAGTGCAG	13900 fluorescence intensity (a.u.)
ACTGTGGTTATCTTGCTATCTCTCCTACTCGCTCTGTCAACGGAGTCACCTAGTGCAG	16500 fluorescence intensity (a.u.)
GCGTGTTTTTCTACCCGATCGACCTTCTGATTTTGGCTATCGGAGTCACCTAGTGCAG	11100 fluorescence intensity (a.u.)
TATTTCTCTCGCCACAATCTCTGGCGGCGCCACAATCTTACGGAGTCACCTAGTGCAG	8850 fluorescence intensity (a.u.)
TATAGGTATTCACTACCTTATCATTTATTCATACCTTGTTCGGAGTCACCTAGTGCAG	8060 fluorescence intensity (a.u.)
CATATGTTTGACCATTCGTCTTATTCAAAAATTTTATTCACGGAGTCACCTAGTGCAG	9660 fluorescence intensity (a.u.)
CATTCACAACATCAAATTACATCTGCAGAGAGATCGCTCGCGGAGTCACCTAGTGCAG	33900 fluorescence intensity (a.u.)
TCTTGCGACGATCGTGTGGGGTGGGTTCGTGTGCTCTCTCCGGAGTCACCTAGTGCAG	19500 fluorescence intensity (a.u.)
TTGCCTTGCCAGTCAGTGCTCGAGTTCGTCTCGCTCTCCGCGGAGTCACCTAGTGCAG	8730 fluorescence intensity (a.u.)
AAAATAACTTACGGGGTGGAATGTCAAACTTCAAGTGACTCGGAGTCACCTAGTGCAG	8470 fluorescence intensity (a.u.)
GACCATTATGTTAACTTGGATTAGGGGTAGGCTAGAGATTCGGAGTCACCTAGTGCAG	11000 fluorescence intensity (a.u.)
AATCTGACTGAAGTATGTACTTTGTGTTGACCAATTTGGCCGGAGTCACCTAGTGCAG	10200 fluorescence intensity (a.u.)
GCCGCCATCCCCACCATCGCCGTCGCCGTCGCCTCGCCTCCGGAGTCACCTAGTGCAG	13300 fluorescence intensity (a.u.)
ATATTTCTATGATTCTATCCCCTCCAGATTTATCGGCGCCCGGAGTCACCTAGTGCAG	8310 fluorescence intensity (a.u.)
GTGAGGGTGTGGTTACAGTGGGTTGGTTTTTTTTCTCCCCCGGAGTCACCTAGTGCAG	11800 fluorescence intensity (a.u.)
ATCCTTTTCTTTGGCAGTCCTTGATCCCAGATCCACATTTCGGAGTCACCTAGTGCAG	9820 fluorescence intensity (a.u.)
GTCGGGTTCGGGTACTGTTGATGCTGATCGAGATGGTCCTCGGAGTCACCTAGTGCAG	8650 fluorescence intensity (a.u.)
CGACGAGCGAGAGGTAGGTGAGAGAGAGACGGGCGGCGAACGGAGTCACCTAGTGCAG	65100 fluorescence intensity (a.u.)
GGTAGACGGCGTCGTACCCGTCCTCCTCGCCGGACCGCATCGGAGTCACCTAGTGCAG	8840 fluorescence intensity (a.u.)

Sequence	binding signal
GTGTGGCGGACATGTGGGCCCATGATTTTTATTATTTTTCCGGAGTCACCTAGTGCAG	9790 fluorescence intensity (a.u.)
CTGCCGGCTGCTCAATTTATTCCCTTGCTGTTTCATTTCGCGGAGTCACCTAGTGCAG	45500 fluorescence intensity (a.u.)
AATTGCTGTTGACCTGTTGTTGTGCTCCAACATCCAAACACGGAGTCACCTAGTGCAG	8290 fluorescence intensity (a.u.)
AGTCCGACTTTTCCTTTTTTTTTTCCGTGTTTTCCGTTTCCGGAGTCACCTAGTGCAG	14800 fluorescence intensity (a.u.)
CCGTTTTAAAATGTTTGACACCGTTGACTTTTTAGTACATCGGAGTCACCTAGTGCAG	26100 fluorescence intensity (a.u.)
TACTCCTTATATTCCTTCATTTTTCAGCCTCGATCAGCTCCGGAGTCACCTAGTGCAG	8130 fluorescence intensity (a.u.)
TGTGCCTGCCGACTCGCCCACGCAACTCCGACTCTTTCCTCGGAGTCACCTAGTGCAG	13500 fluorescence intensity (a.u.)
CTGAGAATTTAGGACCTGATCACTTTTATGACATTTTCAACGGAGTCACCTAGTGCAG	8610 fluorescence intensity (a.u.)
TCTCTGCTTCTCGTTGTTCTTGGTTGGTTGTTGTTGTAGACGGAGTCACCTAGTGCAG	19400 fluorescence intensity (a.u.)
TTGCTCTCCTCTCTGGATTGATGTGTTCGTTTGGCCATTCCGGAGTCACCTAGTGCAG	8940 fluorescence intensity (a.u.)
ATTTCTCTTGCCTATGTTTTCATTTTGCAATTATTTTTGTCGGAGTCACCTAGTGCAG	10500 fluorescence intensity (a.u.)
AAAAAAGTCAACCCATGTACACCGTCCGATCTCCATCCGACGGAGTCACCTAGTGCAG	8110 fluorescence intensity (a.u.)
ACTACTTCCTCTGTTTCTAAATATTTGACGACGTTGATTTCGGAGTCACCTAGTGCAG	8050 fluorescence intensity (a.u.)
CGATTTCGACCAATCTAGCCGCTATGTGCACTCCTTTTCCCGGAGTCACCTAGTGCAG	12100 fluorescence intensity (a.u.)
GGACTCCTGATTTCTACTCTATTCCTATTCCACTAGCTTACGGAGTCACCTAGTGCAG	14400 fluorescence intensity (a.u.)
CACTTTATTTTTGAAAATTCGGGTGGGTAAGCTGGTGACTCGGAGTCACCTAGTGCAG	19200 fluorescence intensity (a.u.)
TCCAGCTGCTTGCTTCTCTCTCTCTCTTCTCTTGAGCATCCGGAGTCACCTAGTGCAG	9650 fluorescence intensity (a.u.)
ACCCCAACGCAACCACTCTTCTCTACTACAATCGTTACTCCGGAGTCACCTAGTGCAG	9310 fluorescence intensity (a.u.)
TGAACGCTTCCCTGTGTTTGTGGTTACTGCCTTACTGGTTCGGAGTCACCTAGTGCAG	9210 fluorescence intensity (a.u.)
GCCTTTTTAAATTTTTTTATCACATCAAAACTTTTTTATACGGAGTCACCTAGTGCAG	8370 fluorescence intensity (a.u.)
GGAACGGCCAGCGGCGGCGGCGGGTAGGGTGGGGTGGGGCCGGAGTCACCTAGTGCAG	21600 fluorescence intensity (a.u.)
TTGACCTTTTCTTTGTTGAACGTTGACCGTTCCGTCTTATCGGAGTCACCTAGTGCAG	14300 fluorescence intensity (a.u.)
GTTGTGGGTTTTCGTATTTAATGTTTGACTGTCTATTTTACGGAGTCACCTAGTGCAG	17300 fluorescence intensity (a.u.)
